Reference: PubChem BioAssay (NCI)
The panel holds about 79,000 compounds, 15% with a hit somewhere; the sample as a whole holds those more often. The source made the active and inactive calls. No stated cut-off is given here; in the data, active means growth inhibition above about 70%; inactive means the rest.

Legend:
[1] = NCI Yeast Anticancer Drug Screen. Data for the rad52 strain (AID 147);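 further: 0% = growth of vehicle-treated control cultures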; details: S. cerevisiae rad52 mutant growth inhibition, hits give high values
Method in brief: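 DNA repair-defective yeast; compound exposure; growth scored against vehicle controls.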

[2] = NCI Yeast Anticancer Drug Screen. Data for the wt1 strain (AID 149);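 further: 0% = growth of vehicle-treated wt1 cultures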; details: S. cerevisiae wt1 strain (SPY 50644) growth inhibition, hits give high values
Method in brief: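 Growth inhibition read against vehicle controls after compound exposure of the wt1 yeast strain.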

[3] = NCI Yeast Anticancer Drug Screen. Data for the rad50EPP+ strain (AID 151);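 further: 0% = growth of vehicle-treated control cultures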; details: S. cerevisiae rad50 mutant strain, hits give high values
Method in brief: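 rad50EPP+ yeast treated with test compounds. Readout: growth vs vehicle control.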

[4] = NCI Yeast Anticancer Drug Screen. Data for the mgt1 strain (AID 153); details: S. cerevisiae mgt1 mutant growth inhibition, hits give high values
Method in brief: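 Growth inhibition relative to vehicle controls was scored for the mgt1 yeast strain after compound exposure.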

[5] = NCI Yeast Anticancer Drug Screen. Data for the rad50 strain (AID 155);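 further: 0% = growth of vehicle-only cultures of the same strain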; details: S. cerevisiae rad50 strain growth inhibition, hits give high values
Method in brief: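 Readout: growth inhibition relative to vehicle-treated cultures. Compound exposure was carried out in a genetically defined yeast strain deficient in DNA damage repair.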

[6] = NCI Yeast Anticancer Drug Screen. Data for the mec2-1 strain (AID 157); details: S. cerevisiae mec2-1 strain, hits give high values
Method in brief: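 Growth inhibition is read against vehicle-treated controls after compound exposure of the mec2-1 yeast strain, which is defective in DNA damage repair or cell cycle control.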

[7] = NCI Yeast Anticancer Drug Screen. Data for the rad14 strain (AID 159);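 further: 0% = growth of vehicle-treated control cultures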; details: S. cerevisiae rad14 strain growth inhibition, hits give high values
Method in brief: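 Growth inhibition vs vehicle controls; genetically altered yeast strain (DNA damage repair defect) treated with test compounds.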

[8] = NCI Yeast Anticancer Drug Screen. Data for the sgs1 mgt1 strain (AID 161);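 further: 0% = growth of cultures given vehicle only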; details: S. cerevisiae sgs1 mgt1 strain, hits give high values
Method in brief: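 Compounds are added to genetically altered yeast, and growth is compared with cultures given vehicle alone to give percent inhibition.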

[9] = NCI Yeast Anticancer Drug Screen. Data for the CLN2oe strain (AID 163);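 further: 0% = growth of vehicle-only control cultures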; details: S. cerevisiae CLN2oe strain, hits give high values
Method in brief: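 Compound-treated yeast; growth vs vehicle ctrl = % inhibition. Genetically altered strain (cell-cycle control).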

[10] = NCI Yeast Anticancer Drug Screen. Data for the cln2 rad14 strain (AID 165);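 further: 0% = growth equal to vehicle treated cultures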; details: S. cerevisiae cln2 rad14 strain, hits give high values
Method in brief: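 Growth inhibition, relative to vehicle-treated controls, is the read-out. The test organism is a yeast strain with defined genetic alterations, cln2 rad14.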

[11] = NCI Yeast Anticancer Drug Screen. Data for the bub3 strain (AID 167); details: S. cerevisiae bub3 mutant strain, hits give high values
Method in brief: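 Readout: yeast growth inhibition, expressed relative to vehicle-only wells. The test organism is a mutant strain from a panel with lesions in DNA repair or checkpoint genes.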

[12] = NCI Yeast Anticancer Drug Screen. Data for the wt2 strain (AID 169);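 further: 0% = growth of vehicle-treated yeast cultures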; details: S. cerevisiae wt2 strain growth inhibition, hits give high values
Method in brief: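 Compound exposure of yeast; growth compared with vehicle controls; inhibition reported.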

[13] = NCI Yeast Anticancer Drug Screen. Data for the mlh1 strain (AID 171);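 further: 0% = growth of vehicle-treated control cultures of the same strain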; details: S. cerevisiae mlh1 strain growth inhibition, hits give high values
Method in brief: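 Compounds are applied to a genetically altered yeast strain, and its growth is compared with that of vehicle-treated cultures to give percent inhibition.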

[14] = NCI Yeast Anticancer Drug Screen. Data for the sgs1 strain (AID 173);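 further: 0% = growth of vehicle-only control cultures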; details: S. cerevisiae sgs1 mutant, hits give high values
Method in brief: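 Compounds applied to genetically altered yeast; growth compared with vehicle-treated cultures to give % inhibition.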

[15] = NCI Yeast Anticancer Drug Screen. Data for the mlh1 rad18 strain (AID 175); details: S. cerevisiae mlh1 rad18 strain growth inhibition, hits give high values
Method in brief: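 Cells of a genetically altered yeast strain, deficient in DNA damage repair, were treated with compound. Their growth was then compared with that of vehicle-treated cultures to give inhibition.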

[16] = NCI Yeast Anticancer Drug Screen. Data for the rad18 strain (AID 177); details: S. cerevisiae rad18 mutant growth inhibition, hits give high values
Method in brief: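 Compounds are applied to a repair-deficient yeast strain, and growth is compared with that of vehicle-treated cultures to give percent inhibition.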

[17] = at 5.0 µM (retest, dose inferred, filed as 0.5)
[18] = at 50.0 µM (retest, dose inferred, filed as 5.0)

Measured: growth inhibition

O=C1C=C(c2ccccc2)OC1(c1ccccc1)N1CCOCC1 (stereo unspecified)
inactive: [1]; at 1.2 µM -1% | [1]; at 3.7 µM -1% | [1]; at 11.0 µM 3% | [1]; at 33.0 µM 16% | [2]; at 1.2 µM -1% | [2]; at 3.7 µM 2% | [2]; at 11.0 µM -4% | [2]; at 33.0 µM -7% | [3]; at 1.2 µM 3% | [3]; at 3.7 µM 7% | [3]; at 11.0 µM 7% | [3]; at 33.0 µM 10% | [3]; at 100.0 µM 17% | [4]; at 1.2 µM -5% | [4]; at 3.7 µM -6% | [4]; at 11.0 µM -4% | [4]; at 33.0 µM 59% | [5]; at 1.2 µM 1% | [5]; at 3.7 µM 4% | [5]; [17] -20% | [5]; at 11.0 µM 1% | [5]; at 33.0 µM 19% | [5]; [18] 69% | [5]; at 50.0 µM -0.2% | [6]; at 1.2 µM -1% | [6]; at 3.7 µM 4% | [6]; [17] -12% | [6]; at 11.0 µM 3% | [6]; at 33.0 µM 8% | [6]; [18] 0% | [6]; at 50.0 µM -5.95% | [7]; at 1.2 µM -2% | [7]; at 3.7 µM -1% | [7]; at 11.0 µM -1% | [7]; at 33.0 µM 9% | [8]; [17] -2% | [8]; at 50.0 µM 55.7% | [9]; at 1.2 µM 1% | [9]; at 3.7 µM -4% | [9]; at 11.0 µM 6% | [9]; at 33.0 µM 0% | [10]; [17] 2% | [10]; [18] 14% | [10]; at 50.0 µM 19.9% | [11]; at 1.2 µM 0% | [11]; at 3.7 µM -1% | [11]; [17] -1% | [11]; at 11.0 µM 4% | [11]; at 33.0 µM 14% | [11]; [18] 44% | [11]; at 50.0 µM -27.7% | [12]; at 1.2 µM 0% | [12]; at 3.7 µM -1% | [12]; at 11.0 µM -3% | [12]; at 33.0 µM 52% | [13]; at 1.2 µM 3% | [13]; at 3.7 µM 1% | [13]; at 11.0 µM -7% | [13]; at 33.0 µM 55% | [14]; at 1.2 µM 0% | [14]; at 3.7 µM 0% | [14]; at 11.0 µM 4% | [15]; [17] -17% | [15]; at 50.0 µM -1.85% | [16]; at 1.2 µM 1% | [16]; at 3.7 µM -4% | [16]; at 11.0 µM -2% | [16]; at 33.0 µM 7%
active: [1]; at 100.0 µM 98% | [2]; at 100.0 µM 98% | [4]; at 100.0 µM 98% | [5]; at 100.0 µM 98% | [6]; at 100.0 µM 98% | [7]; at 100.0 µM 98% | [8]; [18] 90% | [9]; at 100.0 µM 97% | [11]; at 100.0 µM 98% | [12]; at 100.0 µM 98% | [13]; at 100.0 µM 98% | [14]; at 33.0 µM 76% | [14]; at 100.0 µM 98% | [15]; [18] 75% | [16]; at 100.0 µM 98%

O=C(CC(=O)n1nc(-c2ccccc2)c(N=Nc2ccc(Cl)cc2)c1-c1ccccc1)Nc1cccc(Cl)c1
inactive: [1]; at 1.2 µM -4% | [1]; at 3.7 µM -1% | [1]; at 11.0 µM 1% | [1]; at 33.0 µM 0% | [1]; at 100.0 µM 0% | [2]; at 1.2 µM -2% | [2]; at 3.7 µM -3% | [2]; at 11.0 µM -5% | [2]; at 33.0 µM -4% | [2]; at 100.0 µM -5% | [3]; at 1.2 µM 1% | [3]; at 3.7 µM 8% | [3]; at 11.0 µM 14% | [3]; at 33.0 µM 26% | [3]; at 100.0 µM 29% | [4]; at 1.2 µM -5% | [4]; at 3.7 µM -5% | [4]; at 11.0 µM -7% | [4]; at 33.0 µM -4% | [4]; at 100.0 µM -6% | [5]; at 1.2 µM -2% | [5]; at 3.7 µM 1% | [5]; [17] 7% | [5]; at 11.0 µM 0% | [5]; at 33.0 µM 2% | [5]; [18] -3% | [5]; at 50.0 µM 48.1% | [5]; at 100.0 µM 2% | [6]; at 1.2 µM -4% | [6]; at 3.7 µM -4% | [6]; [17] -4% | [6]; at 11.0 µM -2% | [6]; at 33.0 µM -3% | [6]; [18] -19% | [6]; at 50.0 µM 46% | [6]; at 100.0 µM -4% | [7]; at 1.2 µM -4% | [7]; at 3.7 µM -3% | [7]; at 11.0 µM -2% | [7]; at 33.0 µM -1% | [7]; at 100.0 µM 1% | [8]; [17] 0% | [8]; [18] 2% | [9]; at 1.2 µM -8% | [9]; at 3.7 µM -10% | [9]; at 11.0 µM -10% | [9]; at 33.0 µM -11% | [9]; at 100.0 µM -15% | [10]; [17] 2% | [10]; [18] 15% | [10]; at 50.0 µM 31.6% | [11]; at 1.2 µM 27% | [11]; at 3.7 µM 28% | [11]; [17] 8% | [11]; at 11.0 µM 34% | [11]; at 33.0 µM 45% | [11]; at 100.0 µM 51% | [12]; at 1.2 µM -3% | [12]; at 3.7 µM -3% | [12]; at 11.0 µM -3% | [12]; at 33.0 µM -5% | [12]; at 100.0 µM -5% | [13]; at 1.2 µM -5% | [13]; at 3.7 µM -2% | [13]; at 11.0 µM -2% | [13]; at 33.0 µM -4% | [13]; at 100.0 µM -6% | [14]; at 1.2 µM -4% | [14]; at 3.7 µM -2% | [14]; at 11.0 µM 1% | [14]; at 33.0 µM 0% | [14]; at 100.0 µM 1% | [15]; [17] -5% | [15]; [18] 17% | [15]; at 50.0 µM 57.1% | [16]; at 1.2 µM -4% | [16]; at 3.7 µM -4% | [16]; at 11.0 µM -1% | [16]; at 33.0 µM 1% | [16]; at 100.0 µM 0%
active: [8]; at 50.0 µM 73.7% | [11]; [18] 78% | [11]; at 50.0 µM 88.7%
